USP1 inh: USP1/UAF1 (human) deubiquitinase inhibition; Potency, µM (doses to about 57.1 µM), most hits filed as inhibitors; 390,000 compounds, 0.23% hits; AID 743255; recombinant USP1/UAF1, Ub-Rhodamine cleavage fluorescence; active = well fitted inhibition curve with a large enough effect; inconclusive = small, poorly fitted or top-dose-only effect; inactive = no such curve, though single readings can be large or run the other way; also: nearly all actives have a fitted effect of over 60% in size
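Step one: compound is pinned into 1nM USP1/UAF1 in HEPES pH 7.8 buffer with TCEP. Step two: 15 min room-temperature incubation. Step three: Ub-Rho (150nM final) starts cleavage, tracked by fluorescence over six one-minute reads.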
TRPV1 agonist: human TRPV1 agonism; Q8NER1; TRPV1-expressing cells, Fluo-8 calcium influx, agonist mode; activation, % at 8.33 µM; 320,000 compounds, 0.19% hits; in the data active = activation above about 80%; inconclusive = between about 30% and that limit
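TRPV1-expressing cells were cultured overnight at 35.5C and loaded with Fluo-8 calcium dye for 40 to 90 min at room temperature. After a 10 s baseline, compound was added and calcium influx was read kinetically for 3 min (ex 480/em 520 nm).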
TRPML1 ag: human mucolipin-1 channel agonism. Q9GZU1. TRPML1-expressing cells, Ca2+ dye fluorescence, FDSS. activation, % (test concentration not listed). 410,000 compounds, 0.12% hits. AID 624414; in the data active = activation above about 50%; inconclusive = mostly about 30% to 49%
Target sequence (Q9GZU1 whole entry, looked up): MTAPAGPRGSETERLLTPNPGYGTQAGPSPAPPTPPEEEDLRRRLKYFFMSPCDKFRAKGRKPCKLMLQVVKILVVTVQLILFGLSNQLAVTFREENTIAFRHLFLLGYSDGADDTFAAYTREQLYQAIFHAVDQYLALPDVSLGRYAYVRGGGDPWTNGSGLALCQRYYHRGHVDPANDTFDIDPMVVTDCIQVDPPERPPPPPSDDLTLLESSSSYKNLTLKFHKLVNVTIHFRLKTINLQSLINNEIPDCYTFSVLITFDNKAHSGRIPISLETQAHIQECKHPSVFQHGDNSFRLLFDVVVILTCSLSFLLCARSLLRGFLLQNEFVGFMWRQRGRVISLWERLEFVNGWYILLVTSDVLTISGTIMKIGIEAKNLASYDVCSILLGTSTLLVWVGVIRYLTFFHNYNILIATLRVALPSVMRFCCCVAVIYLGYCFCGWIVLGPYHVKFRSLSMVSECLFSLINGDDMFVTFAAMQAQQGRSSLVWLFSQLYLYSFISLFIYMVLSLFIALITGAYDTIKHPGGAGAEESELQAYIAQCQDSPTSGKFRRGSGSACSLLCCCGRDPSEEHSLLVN
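TRPML1-DL cells, Tet-induced overnight (~16 h, 37 degrees C), loaded 45-90 min at room temperature with Ca8 no-wash calcium dye plus quencher. FDSS fluorescence: 10 s baseline, compound pin-transfer, 110 s agonist read, then EC80 54-4 (4uM final) and 110 s antagonist read.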
TRPML1 inh: human mucolipin-1 channel inhibition. Q9GZU1. TRPML1-inducible cells, Ca2+ dye fluorescence, FDSS; active compounds read low; inhibition of EC80 agonist-evoked calcium signal. activity change, negative = inhibition, % (no concentration beside the values). 390,000 compounds, 0.02% hits. AID 624415; in the data active = activity change below about -50%; inconclusive = between about -30% and that limit;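 also: stimulus is agonist 54-4 at its EC80 concentration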
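Calcium fluorescence in TRPML1-DL cells induced overnight with Tet: a 110 s read after compound pin addition, then a 110 s antagonist read after challenge with 54-4 at 4 uM final (EC80).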
TRPV1 PAM: human TRPV1 potentiation; Q8NER1; TRPV1-expressing cells, Fluo-8 calcium influx, capsaicin EC20 potentiation; potentiation, % at 8.33 µM; 320,000 compounds, 0.02% hits; AID 540277; in the data active = potentiation above about 80%; inconclusive = between about 30% and that limit
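Cells expressing TRPV1 were dye-loaded with Fluo-8 and read kinetically: 10 s baseline, 3 min after compound (agonist portion), then 2 min after EC20 capsaicin (allosteric enhancer portion). Calcium-bound dye fluorescence at 480/520 nm.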
Numbers stand for hits; - = inactive; ? = inconclusive; . = no result shown. Most compounds without a hit are left out; they make up all but 0.4% or so of the library.

SMILES	USP1 inh	TRPV1 agonist	TRPML1 ag	TRPML1 inh	TRPV1 PAM
CCN(CCNC(=O)c1ccc(C#N)cc1)c1cccc(C)c1	?	91.0	-	-	-
COc1ccc(CCNc2ncnc3c2c(-c2ccccc2)cn3-c2cccc(Cl)c2)cc1OC	-	.	74	-	.
COc1cccc(/C=N/N2CCN(Cc3ccccc3)CC2)c1O	-	-	-	-	-
O=C(Nc1cccc([N+](=O)[O-])c1)C1CC(=O)N(Cc2ccccc2)C1 (stereo not given)	?	-	-	-	-
Cc1nc2ccccc2cc1OCc1ccc(Cl)cc1	?	83.4	-	-	-
C=CCN1C=C2C(=O)C(C)(OC(=O)CCC(=O)OC)C(=O)C(Br)=C2C=C1c1ccc(OC)cc1 (stereo not given)	31.6µM	-	-	-	-
CCCCCCn1nc(C(=O)N(CC(C)C)c2c(N)n(CCCC)c(=O)[nH]c2=O)c2ccccc2c1=O	-	-	-	-	-
CC(NC(=O)c1ccccc1NC(=O)c1ccccc1)C(=O)N1CCOCC1 (stereo not given)	-	80	-	-	-
CCc1ccc(C(C)NC(=S)NCc2ccc(F)cc2)cc1 (stereo not given)	-	?	-	-	-
COCCNC(=O)C(c1ccc(C)o1)N(Cc1ccc(F)cc1)C(=O)Cn1nnc2ccccc21 (stereo not given)	-	-	-	-	-
N#C/C(=C\c1ccc(N2CCOCC2)o1)c1nc2ccccc2[nH]1	25µM	-	60	-	-
COc1ccc(CNC(=O)CN2CCN(c3cccc(C)c3C)CC2)cc1	-	80	-	-	-
COc1cc(N(C(C)=O)c2ccc(O)c(C(=O)O)c2)c2ncccc2c1	32µM	.	-	-	.
COC(=O)CCCC1=CC2=C(c3ccccc3)C(=O)C(C)(OC(=O)C3CCCC3)C(=O)C2=CN1C1CC1 (stereo not given)	?	-	-	-	-
CN(C)c1ccc(/C=C(\C#N)C(=O)Nc2nc3c(s2)CCN(Cc2ccccc2)C3)cc1	4.5µM	-	?	-	-
CC(C)c1ccc(/C=C/C(=O)N2CCOCC2)cc1	-	94	-	-	-
O=C1C=C(Nc2ccc(F)cc2)c2ccccc2C1=O	25µM	-	-	-	-
Oc1ccc(N=Cc2ccc(OCc3ccccc3)cc2)cc1	2.82µM	-	-	-	-
CCOC(=O)[C@@H]1[C@H]2COc3cc(OC)ccc3[C@H]2N2C(=O)N(c3ccccc3)C(=O)[C@]12C	-	.	-	-	.
COc1ccc(-c2nn3c(-c4cc(-c5ccccc5)n[nH]4)nnc3s2)cc1OC	.	.	-	.	.
CCCCCCn1c(=O)[nH]c2nc3cc(N)c(C)cc3nc2c1=O	?	-	70	-	-
O=C(Nc1ccc(C(F)(F)F)cn1)Nc1cccs1	-	-	-	-	-
N#CC(C#N)=C1C=C2C=C(N3CCOCC3)CCC2CC1 (stereo not given)	4µM	140	123	-	-
COc1cc(Cl)c(NC2=CC(=O)C(=O)c3ccccc32)c(OC)c1	28µM	-	-	-	-
CCCN1CCN(CCCNC(=O)c2cc3c(=O)n(CC)c4ccccc4c3s2)CC1	-	.	-	-	.
SMILES	USP1 inh	TRPV1 agonist	TRPML1 ag	TRPML1 inh	TRPV1 PAM
O=C(Oc1ccc2c(c1)OCO2)c1cccs1	-	-	-	-50.1	-
N#CC1=C2SCN(Cc3ccccc3)CN2C(=O)CC1c1cccs1 (stereo not given)	16µM	.	-	-	.
CCOc1ccc(C2C(C#N)=C(N)SC(N)=C2C#N)cc1OCC	31.6µM	-	-	-	-
CCC(C)NC(=O)CNC(=S)N(Cc1ccc(F)cc1)C1CCCCC1 (stereo not given)	-	?	-	-	-
CCNc1nc(NCc2ccco2)c2ccccc2n1	.	.	72	.	.
Cn1c(-c2c(N)n(CCCc3ccccc3)c3nc4ccccc4nc23)nc2ccccc21	?	-	-	-	-
O=C1C(Cl)=C(Nc2ccccc2)C(=O)c2ccccc21	-	-	-	-	-
Cc1ccc(O)c(C=Nc2cc(C)ccc2O)c1	-	-	-	-	-
Cc1ccc(-n2nc(C)c3c(C)c(CCC(=O)NCCCOC(C)C)c(C)nc32)cc1	-	?	.	.	-
N#CCSc1nnc(-c2cnccn2)n1Cc1ccccc1	-	-	-	-	-
Cc1ccc(C)c(C(=O)C[n+]2cccc(Br)c2)c1	.	.	-	.	.
O=C(NCc1ccccc1)c1ccc(C(=O)N(C2CCCCC2)C2CCCCC2)cc1	-	?	119	?	-
CC(=O)c1ccc(N2CCN(C(=O)CCCn3c(=O)[nH]c4ccccc4c3=O)CC2)cc1	-	-	-	-	-
Cc1ccc(NC(=O)NCC(c2ccccc2)N(C)C)cc1 (stereo not given)	-	-	-	-	-
CC(C)CCSc1nc(N2CCOCC2)c2c(c1C#N)CC(C)(C)OC2	-	91	-	-	-
O=C(CNc1cccc(C(F)(F)F)c1)N/N=C/C1CCCCC1	-	97.1	-	-	-
CC(=O)Nc1c(S(=O)(=O)c2ccccc2)c2nc3ccccc3nc2n1Cc1ccccc1	-	-	-	?	-
COc1ccc(Nc2ncnc3ccc(C)cc23)cc1	-	81	-	-	-
Cc1nc(N/N=C/c2ccc(O)cc2O)cc(N2CCOCC2)n1	-	-	-	-	-
Cc1ccc(CNC(=O)CNC(=O)c2ccc(Br)o2)cc1	-	-	-	-	-
CC1(C)C=C2C(=NN(c3ccccc3)C(N)=C2C#N)CO1	4.47µM	-	-	-	-
N#C/C(=C\c1ccc(N2CCCCC2)o1)C(N)=O	?	-	-	-	-
Cc1ccc(C(C)NC(=S)NCc2ccc(F)cc2)cc1C (stereo not given)	-	80	-	-	-
CCOC(=O)[C@H]1[C@H]2COc3ccc(C)cc3[C@@H]2N2C(=O)c3ccc(C)cc3NC(=O)[C@@]12C	-	?	-	-	-
COCCCNS(=O)(=O)c1ccc2[nH]c(=O)[nH]c2c1	-	-	-	-	-
SMILES	USP1 inh	TRPV1 agonist	TRPML1 ag	TRPML1 inh	TRPV1 PAM
CC1(C)CC(NCCN2CCN(C3=CC(=C(C#N)C#N)CC(C)(C)C3)CC2)=CC(=C(C#N)C#N)C1	-	-	-	-	-
CC(NC(=O)c1ccccc1)C(=O)OCC(=O)c1c(N)n(C)c(=O)n(C)c1=O (stereo not given)	-	-	-	-	-
CCOc1ccc(Nc2c(S(=O)(=O)c3ccc(C)cc3)cnc3ccccc23)cc1	-	.	-	-	.
CC(=O)Nc1cc(OC(C)=O)c2nonc2c1OC(C)=O	3.98µM	-	-	-	-
O=C(Cc1ccccc1)NO	.	.	-	.	.
O=C(N/N=C/c1ccsc1)c1ccccn1	-	-	-	?	-
CCNc1ccc(Br)cc(C(=O)/C=C/c2ccccc2Cl)c1=O	28.2µM	.	-	-	.
CCN1/C(=C/C=C/c2oc3ccc(-c4ccccc4)cc3[n+]2CC)Oc2ccc(-c3ccccc3)cc21	.	105.4	80.1	-	?
Cc1c(C(=O)Nc2cccc(F)c2)sc2nc(-c3cc4ccccc4oc3=O)[nH]c(=O)c12	?	.	-	-	.
S=C1Cc2ccccc2N1	28µM	-	-	-	-

Screening data (PubChem BioAssay)
